# Sampled rows, rich in hits. Any-hit rate of the full collection: about 2.1%.
# SUMO Mot1 rescue = inhibitors of SUMOylation pathway: yeast Mot1-301 growth rescue. 320,000 tested, 1% active. S. cerevisiae Mot1-301 growth rescue, ATP luminescence, 38.5C; percent above DMSO median, 100 means doubled. growth rescue, % at 18.8 µM;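 active means every valid replicate shows activation above 250% relative to neutral control wells; inactive means the rest, any valid replicate at or below 250%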;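 further: OY570 slx delta 5 strain wells were the positive control but not used for scaling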
# IDE cell inh = inhibitors of human insulin-degrading enzyme in cells; inhibition, % at 5.59 µM; 320,000 tested, 0.41% active; AID 434962; P14735; HEK cells, FAbetaB cleavage, fluorescence polarization;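 active means percent inhibition above the average of all tested compounds plus 3 SD, set per screening campaign, cut at about 16% in these data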;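 further: IDE supplied by intact live HEK cells; FP after avidin binding of uncleaved biotin substrate so inhibition keeps polarization high; 0% = DMSO wells and 100% = 60 µM reference IDE inhibitor Ii1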
# IDE cell activ = activators of human insulin-degrading enzyme in cells; activation, % at 5.96 µM; 340,000 tested, 0.073% active; HEK cells, FAbeta-B cleavage, fluorescence polarization; 0% vehicle, 100% cell-free pure enzyme wells; P14735;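 active means activation above the mean of all tested compounds plus 3 SD, set per screening campaign, cut at about 17% in these data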
# HDAC3 inh = blocks human histone deacetylase 3; O15379; recombinant HDAC3, fluorogenic peptide/trypsin coupled, fluorescence; inhibition, % at 8.3 µM; 320,000 tested, 0.15% active; in the data active means inhibition above about 26%, passing the limit was not always enough
# Target sequence (O15379 whole entry, looked up): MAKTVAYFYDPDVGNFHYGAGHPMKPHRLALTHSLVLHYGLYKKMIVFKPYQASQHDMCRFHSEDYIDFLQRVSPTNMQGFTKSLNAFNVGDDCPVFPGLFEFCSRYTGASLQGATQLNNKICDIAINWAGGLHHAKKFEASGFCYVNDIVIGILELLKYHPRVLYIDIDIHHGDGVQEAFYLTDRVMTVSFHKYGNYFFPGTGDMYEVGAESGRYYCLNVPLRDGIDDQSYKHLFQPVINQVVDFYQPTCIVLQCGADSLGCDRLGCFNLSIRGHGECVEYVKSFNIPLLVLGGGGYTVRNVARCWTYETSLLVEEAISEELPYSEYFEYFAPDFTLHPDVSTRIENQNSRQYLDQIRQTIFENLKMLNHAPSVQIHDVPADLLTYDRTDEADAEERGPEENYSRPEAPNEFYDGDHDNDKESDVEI
# LANA-H2B inh = blocks KSHV LANA binding to histone H2A/H2B | Q9QR71 | cell-free LANA-H2A/H2B peptide, fluorescence polarization | inhibition, % (concentration not given with the values) | 320,000 tested, 0.6% active | AID 2629; in the data active means inhibition mostly above about 10%, no sharp cut-off; inactive means mostly below about 6.7%
# Yeast Mot1 SUMO = inhibits SUMO pathway, affecting Mot1-301 yeast growth. AID 493004. growth activity, percent, % at 42 µM. shares compounds with SUMO Mot1 rescue. 2,300 tested, under 10 active. S. cerevisiae Mot1-301 galactose growth, ATP luminescence, 24 h; -100 = growth of slx-deleted rescue strain;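 active means Signal drops as the depositor expects, and the fitted half-maximal dose is no more than ten times the top valid tested dose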;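 further: more negative values mean stronger growth rescue toward the control strain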
# Numbers without * were called inactive; ? = inconclusive; . = no result given; + = active, no number.
SMILES,SUMO Mot1 rescue,IDE cell inh,IDE cell activ,HDAC3 inh,LANA-H2B inh,Yeast Mot1 SUMO
O/C(=C\c1nc2ccccc2[nH]1)c1cccs1,-4.0,7.5,-4.8,1.4,2.9,.
CCCCCCCCCC(=O)NNC(=O)c1c(O)c2ccccc2n(CCC)c1=O,-12.4,-4.5,3.7,1.4,8.3,.
COc1ccc(N2C(=O)CCC(C(=O)NCc3cccnc3)C2c2ccc(OC)c(OC)c2)cc1 (stereo not given),358.6*,-1.7,3.8,9.3,1.1,0.6
COc1ccccc1C1NC(=O)CS1 (stereo not given),360.1*,1.3,5.2,0.7,-3.0,0.4
O=c1cc(CSc2ccc(Cl)cc2)nc(-c2ccccn2)[nH]1,54.8,-4.2,4.5,5.1,2.8,.
CCN(CC)S(=O)(=O)c1cc(NC(=O)COC(=O)CCc2nc3ccccc3s2)ccc1C,363.1*,0.9,4.2,7.5,4.7,0.4
S=C(Nc1ccccc1)N1CCn2cccc2C1c1cccnc1 (stereo not given),47.4,5.1,2.4,3.4,4.4,.
CN(C)C(=O)C1CC(=O)OC12CCCCC2 (stereo not given),-14.6,1.3,3.9,-1.6,0.4,.
CCCOc1ccc(NC(=O)C2CC(=O)N3CCCN=C3S2)cc1 (stereo not given),47.7,-2.6,-3.1,-2.0,1.0,.
Cc1cc(Cl)ccc1C(=O)C1CCCN(C(=O)c2cnn(C(C)C)c2)C1 (stereo not given),-1.0,7.8,-2.8,?,0.1,.
O=C(NC1CCCCC1)N(Cc1cc2cc3c(cc2[nH]c1=O)OCCO3)C1CCCCC1,828.0*,-1.4,2.2,-2.9,-1.2,0.3
O=C(NCc1cccc(F)c1F)C1CCC(=O)N(C2CC2)C1 (stereo not given),421.0*,-0.3,3.5,.,-2.9,0.5
CN1C(=O)C(=O)/C(=C(/O)c2ccc(Br)cc2)C1c1ccccc1F (stereo not given),-3.6,-3.0,5.9,0.9,1.2,.
Cc1cccc(N2CCN(C(=O)CN3C(=O)NC(C)(C)C3=O)CC2)c1C,526.9*,0.5,2.5,5.2,1.3,-0.4
COc1cc([C@@H]2CC=C(C(=O)O)[C@H](c3ccc(F)cc3)N2S(=O)(=O)c2ccc(C)cc2)cc(OC)c1OC,-1.8,-0.8,-5.3,9.4,0.6,.
CCNC(=O)/C(C#N)=C/c1c(N2CCCCCC2)nc2ccccn2c1=O,748.2*,0.9,0.9,-136.9,0.6,-0.1
CC[C@H]1CCCCc2ccccc2[C@@H](C(=O)C[C@@H](O)CC(C)=O)OC1=O,527.0*,3.1,-6.1,-3.3,-2.4,-0.7
CCOC(=O)N1CCN(C(=O)COC(=O)c2ccccc2NCCO)CC1,-21.9,-0.1,1.7,-52.3,-6.4,.
O=C(COC(=O)COc1ccc2c(c1)CCC2)Nc1ccccc1C(F)(F)F,-8.9,-3.5,-1.9,0.9,-0.6,.
CC1CCCN(C(=O)Cc2ccc(F)cc2)C1 (stereo not given),407.6*,4.6,0.2,-9.9,11.0,-0.2
Cc1ccc(C(C(=O)NCC2CCCO2)N(Cc2ccccc2F)C(=O)Cn2nnc(-c3cccs3)n2)cc1 (stereo not given),371.4*,2.6,1.9,6.4,1.7,0.1
Cn1c(SCC(=O)Nc2ccc(N3CCOCC3)c(Cl)c2)nnc1-c1ccccc1,691.6*,3.5,.,-1.8,40.3*,0.3
CNC(=O)c1ccccc1NC(=O)c1c(O)c2c([nH]c1=O)CCCC2,521.5*,1.9,4.0,6.6,0.4,0.0
CCN(C(=O)CN1C(=O)NC(c2ccccc2)(c2ccc(C)c(C)c2)C1=O)C1CCCCC1 (stereo not given),-22.5,3.6,2.3,9.8,-473.3,.
NS(=O)(=O)c1ccc(Sc2ccc3c(c2)CCC3)nc1,51.1,5.7,0.9,6.0,5.5,.
N#Cc1c(Cn2cncn2)nc(=O)n(-c2ccc(Cl)cc2)c1N,+,2.3,0.7,-0.3,-1.2,0.3
O=C(CCn1cccn1)N1CCCC(N2CCN(c3cccc(C(F)(F)F)c3)CC2)C1 (stereo not given),-1.7,0.2,5.8,0.5,-3.6,.
CCC(C)(C(=O)NC1CCCC1)N(C(=O)c1ccccn1)c1ccc(C)cc1 (stereo not given),652.5*,-0.3,2.0,-2.7,1.4,-0.3
